This note sets out measurements from ChEMBL document CHEMBL3988442, “University of Dundee, Small-Polar-MMV Screening Library” (2021).

The assay concerns the target AMP-activated protein kinase, AMPK (Homo sapiens) (UniProt P54646+O43741+P54619+Q9UGJ0+Q9Y478+Q13131+Q9UGI9). The assay is described as follows: AMP-dependent Kinase enzyme assay. An in vitro enzyme assay that detects ADP turnover that is directly proportional to AMPK activity. This uses naive AMPK that is activated during the assay with MK-8722. Format: functional. Also noted: scale not given: direction of the effect not stated beside the values. The following applies: 30 µM.
`CC(=O)N1CCCC1c1nccc(C)n1` (stereo not given): the Percent Effect came to 9.75%.

Turning to `CN(Cc1nccn1CC(F)(F)F)C(=O)c1cccc(C#N)c1`, the Percent Effect is 6.05%.

Take `COc1ccc(-c2noc(CNC(C)Cn3cccn3)n2)c(OC)c1` (stereo not given): the Percent Effect is -3.12%.

For the molecule `NCC(=O)N1CCCC(c2cncc(Nc3ncccn3)n2)C1` (stereo not given), the Percent Effect is 17.7%.

For `O=C(Cc1ccccc1)N1CCC2(CC(=O)N(c3ccsc3)C2)C1` (stereo not given), the Percent Effect was -4.26%.

Take `CCCSCC(=O)NS(=O)(=O)c1ccc2c(c1)OCCO2`: the Percent Effect worked out at 5.73%.

In the case of `O=C(NC1CC1)[C@H]1C[C@@H]2CCN(CCc3ccccc3)C[C@H]2O1`, the Percent Effect turned out to be 9.4%.

Turning to `OC1CCCN(Cc2c(-c3ccco3)[nH]c3ncccc23)C1` (stereo not given), the Percent Effect is -13.3%.

On to `Cn1cccc1C1CCCN1C(=O)NCCCn1cccn1` (stereo not given), for which the Percent Effect is -3.95%.

Consider `O=C(NC1(c2nnn(CCO)n2)CCCC1)c1ccccc1`, for which the Percent Effect was -5.64%.

For `O=C(Cc1ccccc1)N1CCC2(CC(=O)N(c3cccc(F)c3)C2)C1` (stereo not given), the Percent Effect was -5.09%.

Regarding `c1cncc(C2COC3(CCN(CC4CC4)CC3)C2)c1` (stereo not given), the Percent Effect turned out to be 0.748%.

In the case of `Cc1nc(C2CCCN(C(=O)c3ccc(OCC4CC4)cc3)C2)no1` (stereo not given), the Percent Effect was -2.79%.

For the molecule `Cc1ncsc1C(=O)NC1CCN(CCC(N)=O)CC1`, the Percent Effect was -3%.

With `CCn1cc(N)c(C(=O)NCc2cnn(C)c2)n1`, the Percent Effect is 2.98%.

Turning to `O=C(NCCNc1ccc(C(F)(F)F)cn1)c1ccc(Br)cc1F`, the Percent Effect was 7.24%.

Turning to `CCc1ccc(C(=O)N2CCCC(c3noc(CC)n3)C2)o1` (stereo not given), the Percent Effect was 7.44%.

In the case of `CN(c1ccc(C(=O)NCCCN2CCOCC2)c(Cl)c1)S(C)(=O)=O`, the Percent Effect was -0.453%.

`CCN1CCCC1CN(CCN(C)C)S(=O)(=O)c1ccc(C#N)cc1` (stereo not given): the Percent Effect was -10.9%.

Take `CN(C)C(C)(C)CNC(=O)C(C)(C)c1ccccc1F`: the Percent Effect was -4.87%.
